In all, about 340,000 compounds went through this assay and about 2,100 (0.62%) were called active. Only a sample is shown. Results with a measured potency or affinity are listed apart. Unmarked numbers belong to inactive results.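 How the source made its calls: active means first-screen hits whose inhibition reached a set limit at any dose in the follow-up dose series; inconclusive means inhibition above the set first-screen limit but never retested; inactive means the rest.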

This test deals with Rac GTPase-activating protein 1 (Homo sapiens) (UniProt Q9H0H5). As to the kind of experiment: blockers of MgcRacGAP-driven Rac1 GTP hydrolysis – biochemical, ADP Hunter fluorescence, primary and confirmatory, confirmation (AID 624330).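 Further: fluorescence reports GDP produced by GAP-driven GTP hydrolysis.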 The conditions noted are these: MgcRacGAP-stimulated Rac1 GTP hydrolysis, at 30 µM, active compounds read high, GST-tagged Rac1 F28L mutant substrate.
Chain of Rac GTPase-activating protein 1 (Homo sapiens) (Q9H0H5 whole entry, looked up): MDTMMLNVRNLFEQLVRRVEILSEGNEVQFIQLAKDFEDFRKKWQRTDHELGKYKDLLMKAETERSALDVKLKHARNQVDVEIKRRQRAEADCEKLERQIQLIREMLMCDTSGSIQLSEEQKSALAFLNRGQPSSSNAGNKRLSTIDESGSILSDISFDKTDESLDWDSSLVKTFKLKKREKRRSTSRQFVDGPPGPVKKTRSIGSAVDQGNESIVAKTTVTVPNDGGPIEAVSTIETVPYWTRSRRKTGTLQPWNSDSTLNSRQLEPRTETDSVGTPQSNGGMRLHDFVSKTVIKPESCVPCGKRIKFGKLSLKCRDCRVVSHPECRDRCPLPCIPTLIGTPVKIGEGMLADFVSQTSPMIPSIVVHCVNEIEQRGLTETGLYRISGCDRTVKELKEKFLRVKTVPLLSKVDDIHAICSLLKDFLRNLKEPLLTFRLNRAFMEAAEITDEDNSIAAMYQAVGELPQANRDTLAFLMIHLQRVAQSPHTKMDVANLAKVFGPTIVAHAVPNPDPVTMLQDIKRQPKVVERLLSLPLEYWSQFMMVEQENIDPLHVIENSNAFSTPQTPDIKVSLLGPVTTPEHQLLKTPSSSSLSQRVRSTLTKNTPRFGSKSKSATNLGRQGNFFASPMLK
In the case of `Cc1cccc(/C(N)=N/OC(=O)Cc2cccs2)c1`, the inhibition (in general, the change of the read-out against control, counted positive when it falls) was 2.9%.
Next, `Cn1c(=O)c2c(nc(Oc3ccc(-c4ccccc4)cc3)n2C)n(C)c1=O`: 12.2%; `COc1ccc(C(=O)Oc2c(OC)cc(C(=S)N3CCOCC3)cc2OC)cc1`: 4.31%; `Cc1ccc(OCCCCN2CCC(C)CC2)c(Br)c1`: 17%.
As to `Cc1cc(Br)ccc1OCCCCN1CCC(C)CC1`, the inhibition was 9.17%.
For the molecule `C[C@@H]1CN([C@@H](C)CO)C(=O)CCCn2nncc2CO[C@@H]1CN(C)S(C)(=O)=O`, the inhibition is 12%.
Next, `COCc1ccc(C(=O)N2CCCCC2C(=O)Nc2ccc(-n3nc(C)cc3C)cc2)o1` (stereo unspecified): 7.88%; `O=C(NCCCNC(=O)c1ccco1)c1ccc(Cl)c(Cl)c1`: 0%; `COc1ccc(N=CC2=C(O)CC(C)(C)CC2=O)cc1`: 9.7%.
Next, `O=C1CC(c2ccccc2)CC(O)=C1C=Nc1ccccc1O` (stereo unspecified): 4.93%.
The same measure for `O=C1CC(c2ccccc2)CC(O)=C1C=Nc1ccc(Cl)cc1` (stereo unspecified): 2.18%.
Consider `CCOc1ccc(N=CC2=C(O)CC(C)(C)CC2=O)cc1`, for which the inhibition is 6.9%.
As to `CC1(C)CC(=O)C(C=Nc2ccccc2)=C(O)C1`, the inhibition is 2.7%.
Turning to `CC1(C)CC(=O)C(C=Nc2ccncc2)=C(O)C1`, the inhibition is 6.33%.
Regarding `COc1ccc(N=CC2=C(O)CCCC2=O)cc1`, the inhibition is 13.3%.
`O=C1CCCC(O)=C1C=Nc1cccc(C(F)(F)F)c1`: the inhibition is 11.5%.
The same measure for `Cc1ccc(CN2CCN(/N=C/c3ccc(C)s3)CC2)c(C)c1`: 4.97%; for `COc1ccc(Nc2nnc(SCC(=O)NC3CCS(=O)(=O)C3)s2)cc1` (stereo unspecified): 4.04%.
Regarding `O=C(CN1C(=O)NC2(CCCCCC2)C1=O)N1CCN(S(=O)(=O)c2ccccc2)CC1`, the inhibition is 0.28%.
Next, `CC(=O)NC1C(=O)N(CC(C)C)c2ccccc21` (stereo unspecified): 4.92%; `CCCc1ccc2c(N)c(C#N)sc2n1`: 1.65%; `Cc1ccccc1C(=O)N(CC(=O)Nc1sc(C)c(C)c1C(N)=O)C1CCCC1`: -20.9%.
As to `CCOc1ccc(NC(=O)N(CCC(C)C)C2CCN(C(C)=O)CC2)cc1`, the inhibition is 4.34%.
The same measure for `Nc1ccc2c3c(cccc13)C(=O)N(c1ccccc1)C2=O`: 5.87%; for `CCN1C(=O)c2cccc3c(N)ccc(c23)C1=O`: 7.37%.
Next, `Cc1ncoc1C(=O)N1CCCC(C(=O)Nc2cccc(-c3ccc(F)cc3)c2)C1` (stereo unspecified): -3.84%; `CCCc1cc(C(=O)OC)c2ccccc2n1`: 5.2%.
Next, `O=C(COC(=O)C1CCC(=O)N1)Nc1ccc(Br)cc1` (stereo unspecified): 15.9%.
Consider `COc1ccc(CCNC(C(=O)Nc2cc(C)cc(C)c2)c2ccccc2)cc1` (stereo unspecified), for which the inhibition was 2.32%.
Next, `Cc1cc(C)cc(NC(=O)C(NCC2CCCO2)c2ccccc2)c1` (stereo unspecified): 20.5%; `CCC1(C)CC(CCN(Cc2ccco2)C(C)=O)(c2ccccc2)CCO1` (stereo unspecified): 6.02%; `CCOC(=O)N1CCC(N2C(=O)c3ccc(C(=O)NCc4ccc(F)cc4)cc3C2=O)CC1`: -5.85%.
The same measure for `CC(=O)c1c(C)[nH]c(C(=O)OCC(=O)Nc2ccc3[nH]c(=O)[nH]c3c2)c1C`: 9.39%; for `O=S(=O)(Cc1ccccc1)Nc1ccc(F)cc1`: 8.87%.
Turning to `CCOC(=O)N1CCC(NC(=O)c2ccc3c(c2)N=C(C)c2ccccc2S3)CC1`, the inhibition is 4.04%.
`CC1=Nc2cc(C(=O)NCCCOC(C)C)ccc2Sc2ccc(C)cc21`: the inhibition was 7.38%.
The same measure for `CC1=Nc2cc(C(=O)O)ccc2Sc2ccc(C)cc21`: -10.1%; for `CCC1=Nc2cc(C(=O)O)ccc2Sc2ccccc21`: -0.29%; for `Cc1cccc(N(C(=O)CNC(=O)c2ccco2)C(C(=O)NC2CCCC2)c2cccnc2)c1C` (stereo unspecified): 5.36%.
Consider `Cc1ccccc1OCC1Cn2c(nc3c2c(=O)[nH]c(=O)n3C)O1` (stereo unspecified), for which the inhibition was 2.68%.
As to `Cc1c(N2C(=O)/C(=C/c3ccc(N(C)C)cc3)N(C)C2=S)c(=O)n(-c2ccccc2)n1C`, the inhibition was 27.2%.
The same measure for `COC(=O)/C(N=Nc1c(C)n(C)n(-c2ccccc2)c1=O)=C(\C)O`: 6.21%.
Consider `CC(=O)/C(N=Nc1c(C)n(C)n(-c2ccccc2)c1=O)=C(\C)O`, for which the inhibition was 0.69%.
Next, `CN1C(=S)N(c2cccnc2)C(=O)/C1=C\c1ccc(N(C)C)cc1`: 12.2%; `Cc1c(O)c(=O)n(-c2ccccc2)n1C`: 2.13%; `Cc1c(NC(=S)N/N=C/c2cccc(O)c2)c(=O)n(-c2ccccc2)n1C`: 12.8%.
The same measure for `Cc1c(N=Cc2cc3c(cc2Cl)OCO3)c(=O)n(-c2ccccc2)n1C`: 4.04%; for `Cc1c(NC(=S)N/N=C/c2ccc(Br)cc2)c(=O)n(-c2ccccc2)n1C`: 9.41%; for `O=C(Nc1cccc(-c2cccc(F)c2)c1)C1CCN(Cc2ccco2)CC1`: 7.74%.
Next, `O=C(NCCN1C(=O)S/C(=C\c2ccccc2F)C1=O)C1CCCN1C(=O)c1cccs1` (stereo unspecified): -14.1%.
With `Cc1ccccc1OCC(=O)N/N=C/c1cn(Cc2ccccc2)c2ccccc12`, the inhibition is 3.64%.
Regarding `Cc1ccc2nc(-c3ccc(N4C(=N)SC5CS(=O)(=O)CC54)cc3)sc2c1` (stereo unspecified), the inhibition is 9.19%.
With `CCOc1ccc(C(=O)N2CCC(C(=O)c3ccc4c(c3)OCCO4)CC2)cc1`, the inhibition was -2.21%.
Next, `COc1ccc(/C=C2\CCCC(C(=O)C(F)(F)F)=C2O)cc1`: 4.33%; `Cc1ccc(S(=O)(=O)Nc2ccc(S(=O)(=O)N3CCOCC3)cc2)cc1`: 0.84%; `CC1CCc2sc(C(=O)NCCCn3ccnc3)cc2C1` (stereo unspecified): 5.91%.
Take `O=C(c1cc2c(=O)n3ccccc3nc2s1)N1CCN(Cc2ccccc2)CC1`: the inhibition was 4.57%.
The same measure for `CCC(C)C1=CC(=Nc2c(C)n(C)n(-c3ccccc3)c2=O)C=C(C(C)CC)C1=O` (stereo unspecified): 9.72%; for `Cc1c(-n2c(=S)[nH]c3ccccc3c2=O)c(=O)n(-c2ccccc2)n1C`: 4.22%; for `CC1=CC(=Nc2c(C)n(C)n(-c3ccccc3)c2=O)C=C(C)C1=O`: -4.18%.
With `Cc1c(N=Cc2nc3ccccc3[nH]2)c(=O)n(-c2ccccc2)n1C`, the inhibition was 17.9%.
The same measure for `Cc1c(N(C)C)c(=O)n(-c2ccccc2)n1C`: 3.4%.
Consider `Cc1c(C(c2ccc(N(C)C)cc2)c2c(C)n(C)n(-c3ccccc3)c2=O)c(=O)n(-c2ccccc2)n1C`, for which the inhibition was -5.89%.
Next, `O=NNc1nc2ccccc2n1Cc1ccccc1`: 7.61%; `CCOC(=O)C(NC(=O)Nc1ccc(F)cc1F)(Oc1ccc(F)cc1)C(F)(F)F` (stereo unspecified): 7.05%.
On to `Cc1cc(NS(C)(=O)=O)c(=O)n(Cc2c(F)cccc2Cl)c1`, for which the inhibition was -0.27%.
The same measure for `C=CCSc1nc2sc(C)c(C)c2c(=O)n1N`: 2.09%.
Next, `CCc1cc(Cn2nc(-c3ccccc3)cc2C(=O)NCC2CC2)on1`: 12%; `COc1cc2c(cc1OC)C(c1cccs1)N(C(=O)c1cccc(S(=O)(=O)N(C)C)c1)CC2` (stereo unspecified): 5.21%; `CCOc1ccc(S(=O)(=O)N2CCN(C(=O)CCOc3ccccc3C)CC2)cc1`: 3.82%.
The same measure for `CCOc1ccc(NC(=O)COc2cccc3c2CCN(Cc2cccnc2)C3=O)cc1`: 0.41%.
In the case of `O=C1CC2(CCN(C(=O)c3cccc(Br)c3)CC2)Oc2ccccc21`, the inhibition was 3.6%.
Next, `COc1cc2[nH]c(=S)nc(NCCC(C)C)c2cc1OC`: 20.9%.
As for `COc1ccc(C(=O)Nc2nc3cc(OC)c(OC)cc3c(=O)[nH]2)cc1`, the inhibition is 14.9%.
As to `COc1ccc(CCNc2nc(=S)[nH]c3cc(OC)c(OC)cc23)cc1OC`, the inhibition is 39.9%.
Take `COc1cc2nc(Nc3ccc(F)cc3)nc(N)c2cc1OC`: the inhibition was 6.17%.
With `CSc1nc2c([nH]1)c(=S)n(C)c(=O)n2C`, the inhibition is 8.34%.
Next, `COC(=O)C(CC(C)C)NC(=O)CNC(=O)c1ccccc1C` (stereo unspecified): 7.16%; `COc1ccccc1N1CCN(C(=O)c2cccc(N3C(=O)C4C5C=CC(C5)C4C3=O)c2)CC1` (stereo unspecified): 9.14%; `CC1=NNC(=O)C1Oc1ccccc1` (stereo unspecified): 10.8%.
The same measure for `COc1ccc(C2C(=O)NN=C2C)cc1` (stereo unspecified): 22.1%.
In the case of `Cn1c(N)c(C(=O)COC(=O)/C=C/c2ccccc2)c(=O)n(C)c1=O`, the inhibition was 1.47%.
`Cc1cnc(NC(=O)CN2CCN(c3ccccn3)CC2)s1`: the inhibition is 2.02%.
The same measure for `CCOc1ccccc1N1CCN(CC(=O)Nc2ncc(C)s2)CC1`: 5.5%; for `c1ccc(COc2ncnc3c2ncn3CCCNCC2CCCO2)cc1` (stereo unspecified): 7.05%.
The same measure for `COc1ccccc1OCCCCN1CCCCC1`: 3.62%; for `COc1ccccc1OCCCCCCN1CCN(C)CC1`: -3.02%.
`Brc1ccccc1OCCN1CCOCC1`: the inhibition was 17.5%.
Next, `Brc1ccccc1OCCCN1CCOCC1`: 14.8%.
The same measure for `COc1cc(C)ccc1OCCOCCOc1c(C)cc(C)cc1Br`: 3.98%.
As for `CCn1c(COc2ccc(=O)n(-c3ccccc3)n2)nnc1SCc1ccccc1C`, the inhibition is -2.27%.
Next, `O=C(c1noc2c1CCCCC2)N1CCOCC1`: 1.03%.
The same measure for `CC(C)CC(OC(=O)c1nsc(Cl)c1Cl)C(=O)NCC1CCCO1` (stereo unspecified): 5.99%; for `Cc1ccc(S(=O)(=O)N2CCN(c3c([N+](=O)[O-])cc(C(F)(F)F)cc3[N+](=O)[O-])CC2)cc1`: 6.82%.
Next, `O=C(Nc1ccc2c(c1)OCO2)C1CCCCC1`: 6.05%; `O=C(NC1CCCCCCC1)c1ccc2c(c1)OCO2`: 4.04%.

(Values after PubChem BioAssay AID624330 (Southern Research Specialized Biocontainment Screening …, 2012).)
